Source: PubChem BioAssay (NCATS)
Several values for one entry are separate records, joined by “and”; a condition that tells them apart may be missing. Equal entries are not always repeated. Records with an inconclusive call do not appear. A call without a number means that no potency is given here. Some compounds were tested as several samples or in several runs, with calls that do not always agree. Activity calls are given as the source filed them. Calls come from the whole dose curve; as a rule, active = well fitted inhibition curve with a large enough effect; inconclusive = small, poorly fitted or top-dose-only effect; inactive = flat fitted curve, though single readings scatter.

Biological target: Glutathione peroxidase 1 (Homo sapiens) (UniProt P07203)
Sequence (P07203 whole entry, looked up): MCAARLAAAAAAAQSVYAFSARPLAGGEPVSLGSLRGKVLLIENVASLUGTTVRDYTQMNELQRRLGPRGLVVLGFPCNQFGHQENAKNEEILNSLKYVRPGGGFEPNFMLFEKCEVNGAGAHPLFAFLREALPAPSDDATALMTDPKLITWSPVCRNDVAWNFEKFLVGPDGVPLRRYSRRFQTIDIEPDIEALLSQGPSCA
Assay: Primary qHTS Assay for Inhibitors of Recombinant Selenoprotein Glutathione Peroxidase 1 (GPX1) (AID 1845191); note: nearly all actives have a fitted effect of over 65% in size
Settings: recombinant GPX1, GR-coupled NADPH fluorescence, 15 min; series mostly up to 48.8 µM
Text: Assay Provider: Elias S.J. Arner MD PhD.
Department of Medical Biochemistry and Biophysics
Karolinska Institutet, Solna, Stockholm, Sweden
Selenoprotein glutathione peroxidases (GPX), like the ubiquitously expressed GPX1 and the ferroptosis modulator GPX4, enact their antioxidant activities by reducing hydroperoxides using glutathione. […] GPX1 and GPX4 inhibitors have thus shown promise as anti-cancer agents. Existing inhibitors are often promiscuous, or modulate GPX activity only indirectly, so novel direct inhibitors identified through screening against GPX1 and GPX4 could be valuable. Here, we developed optimized glutathione reductase (GR)-coupled GPX assays for the biochemical high-throughput screen (HTS) of almost 12,000 compounds with known mechanisms of action. Initial hits were triaged using a GR counter-screen, assessed for isoform specificity using a separate GPX2 assay, and were assessed for general selenocysteine-targeting activity using a thioredoxin reductase (TXNRD1) assay. With this suite of assays, we identified novel GPX1/GPX2- and GPX4-specific inhibitors and can here present a validated pipeline for future discovery research for selenoprotein-targeting agents.
SEQUENCE No. (e.g., 1, 2, 3, etc.); […] (e.g., Cells, Incubation, Reagent, etc.); VALUE; DESCRIPTION.
1; Reagent 1; 3 uL; GPx1 enzyme or no enzyme control in 1536-well, black, solid Greiner assay plate.
2; Compound; 25 nL; Kalypsis pin tool (Wako USA) equipped with a 1536-well pin head.
3; Incubation; 30 min; room temperature.
4; Reagent 2; 1 uL; 10 nM GPX1, 1 mM GSH, 0.5 mM CHP, 0.5 mM NADPH, 100 nM GR, 0.01% BSA substrate
5; Detection; Fluorescence; ViewLux microplate reader, excitation 340 nm and emission 450 nm.
6; Incubation; 15 min; room temperature.
7; Detection; Fluorescence; ViewLux microplate reader, excitation 340 nm and emission 450 nm.
NOTES (numbers refer to Sequence numbers above)
1. 3 uL of 16.66 nM GPX1 and 0.016% BSA in assay buffer (50 mM Tris-HCl, 2 mM EDTA (pH 7.5), 150 mM NaCl) was added to columns 3-48 of 1536-well assay plates using a BioRAPTR Flying Reagent Dispenser (Let's Go Robotics (LGR), Carlsbad, CA). A no-enzyme control (0.01% BSA in TES assay buffer) was added to columns 1-2.
2. 25 nL of test compounds and DMSO controls were added to each well with a pin tool (Kalypsys).
3. The assay plates were incubated for 30 minutes at room temperature.
4. 1 uL of master mix (500 nM glutathione reductase (GR), 5 mM reduced glutathione (GSH), 2.5 mM NADPH in assay buffer) was added. 1 uL of cumene hydroperoxide (CHP) ([2.5 mM] in 50% EtOH) was then added within 5 minutes to initiate the reaction. Final concentrations were: 10 nM GPX1, 1 mM GSH, 0.5 mM CHP, 0.5 mM NADPH, 100 nM GR, 0.01% BSA.
5. Initial fluorescence readout (t=0) at 340/450 nm was measured using a ViewLux multimodal detector (PerkinElmer, Waltham, MA).
7. Endpoint fluorescence readout (t=15) at 340/450 nm was measured 15 min after room temperature incubation.
Potency is the fitted concentration of half-maximal effect.

SMILES | Potency | outcome
Clc1ccc(C(Cn2ccnc2)OCc2c(Cl)cccc2Cl)c(Cl)c1 (stereo not given) | inactive | 
c1cnc2cc3c(cc2n1)C1CNCC3C1 | inactive | 
CC(C)C[C@H](NC(=O)[C@H](Cc1ccccc1)NC(=O)c1cnccn1)B(O)O | inactive | 
Nc1cccc2c1CN(C1CCC(=O)NC1=O)C2=O (stereo not given) | inactive | 
CN1CCC(=C2c3ccccc3CCc3sccc32)CC1 | inactive | 
O=C(NCCO[N+](=O)[O-])c1cccnc1 | inactive | 
Clc1ccc2c(N3CCN(CCCN4CCN(c5ccnc6cc(Cl)ccc56)CC4)CC3)ccnc2c1 | inactive | 
CCCS(=O)c1ccc2nc(NC(=O)OC)[nH]c2c1 (stereo not given) | inactive | 
C[C@@H](N)C1CCC(C(=O)Nc2ccncc2)CC1 (stereo not given in full) | inactive | 
Cc1c(C(=O)NN2CCCCC2)nn(-c2ccc(Cl)cc2Cl)c1-c1ccc(Cl)cc1 | inactive | 
Cc1nc(Nc2ncc(C(=O)Nc3c(C)cccc3Cl)s2)cc(N2CCN(CCO)CC2)n1 | inactive | 
CC(C)(S)[C@@H](N)C(=O)O |  | inactive [at 4.49 µM]
O=c1c(O)c(-c2ccc(O)cc2O)oc2cc(O)cc(O)c12 | inactive | 
CS(=O)(=O)OCCCCOS(C)(=O)=O | inactive | 
C[C@H](Cc1ccc(O)c(O)c1)[C@@H](C)Cc1ccc(O)c(O)c1 | inactive | 
Cc1cccc(C)c1OCC(=O)N[C@@H](Cc1ccccc1)[C@@H](O)C[C@H](Cc1ccccc1)NC(=O)[C@H](C(C)C)N1CCCNC1=O | inactive | 
O=C(O)c1cccc(-c2noc(-c3ccccc3F)n2)c1 | inactive | 
CCOC(=O)C1=C(O)C(=O)N(Cc2ccccc2)C1 | inactive | 
C[Se]CCC(N)C(=O)O (stereo not given) | inactive | 
O=C(O)c1cccnc1Nc1cccc(C(F)(F)F)c1 | inactive | 

SMILES | Potency | outcome
COC(=O)C1=C(C)NC(C)=C(C(=O)OCCCN2CCC(c3ccccc3)(c3ccccc3)CC2)C1c1cccc([N+](=O)[O-])c1 (stereo not given) | inactive | 
CC(C)c1nc(CN(C)C(=O)N[C@H](C(=O)N[C@@H](Cc2ccccc2)C[C@H](O)[C@H](Cc2ccccc2)NC(=O)OCc2cncs2)C(C)C)cs1 | inactive | 
N=C(N)c1ccc2cc(OC(=O)c3ccc(N=C(N)N)cc3)ccc2c1 | inactive | 
Cc1cc(Cl)ccc1OCCCC(=O)NO | inactive | 
O=C(O)c1cc(=O)c2c(OCC(O)COc3cccc4oc(C(=O)O)cc(=O)c34)cccc2o1 | inactive | 
O=c1oc2cc(O)ccc2s1 | inactive | 
Nc1cc(C(Cl)=C(Cl)Cl)c(S(N)(=O)=O)cc1S(N)(=O)=O | inactive | 
Cc1cccc(CN2CCN(C(c3ccccc3)c3ccc(Cl)cc3)CC2)c1 (stereo not given) | inactive | 
CN(c1nccc(=O)[nH]1)C1CCN(c2nc3ccccc3n2Cc2ccc(F)cc2)CC1 | inactive | 
CN(C)[C@@H](CCOc1cccc2ccccc12)c1ccccc1 | inactive | 
CN(C)c1ccc2nc3ccc(=[N+](C)C)cc-3sc2c1 | inactive | 
Nc1ccc(S(N)(=O)=O)cc1 | inactive | 
COC1=C(OC)C(=O)C(CCCCCCCCCCO)=C(C)C1=O | inactive and 7.28 µM (active) | 
CCN(CC)CCOc1ccc(Nc2ncc3cc(-c4c(Cl)cccc4Cl)c(=O)n(C)c3n2)cc1 | inactive | 
CCCOc1ccc2nc(NC(=O)OC)[nH]c2c1 | inactive | 
CCCCCCCCCCCCCCCCCCCCCCO | inactive | 
CC1(C)CCC(C)(C)c2cc(NC(=O)c3ccc(C(=O)O)cc3)ccc21 | inactive | 
Cc1ccc(NC(=O)c2ccc(CN3CCN(C)CC3)cc2)cc1Nc1nccc(-c2cccnc2)n1 | inactive | 
O=C(O)c1cn(-c2ccc(F)cc2)c2cc(N3CCNCC3)c(F)cc2c1=O | inactive | 
COc1cc(Nc2c(C#N)cnc3cc(OCCCN4CCN(C)CC4)c(OC)cc23)c(Cl)cc1Cl | inactive | 
